The source made the active and inactive calls. Cut-off read from the data, not from the text of the source, unless noted: active = nuclear beta-catenin stimulation mostly above about 4.2% (no sharp cut-off); inactive = mostly below about 10%.

17 molecules from PubChem BioAssay can be followed below.

Assay [1] can be described thus: Wnt pathway potentiators raising nuclear beta-catenin – imaging, WNT3A-conditioned medium, mouse C2C12, NPC library, primary screen (AID 1117326). Note: reference of the scale not given here. To be noted: stronger effect = higher value.
Assay [2] can be described thus: stimulators of insulin release from INS-1E, primary screen, cell-based, 5 mM glucose, NPC library (AID 1117329;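 active = compound raises insulin release from rat beta cells at 5 mM glucose, no numeric limit stated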; note: reference of the scale not given here). To be noted: rat INS-1E insulin secretion, at 10 µM, stronger effect = higher value.
A short description of assay [3]: growth inhibition of GSK3B-pretreated HCT116 cells – cell-based, CellTiter-Glo, 0.2 to 20 µM (AID 1117336;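 active = compounds lowering colon cancer cell viability after pretreatment blocking the GSK3B kinase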). Conditions: HCT116 viability after GSK3B inhibitor, at 20 µM, stronger effect = higher value.
The nature of assay [4]: inhibition of endothelial tube formation, primary screen, imaging, VEGF stimulated, CD31 staining, tube area, NPC library (AID 1117340;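 active = compound that reduces growth-factor-driven endothelial tube area in a mixed cell culture, no cutoff stated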). To be noted: VEGF-stimulated ADSC/ECFC co-culture, at 10 µM, stronger effect = higher value.
Assay [5] is described as follows: GLP1 release stimulators, primary, NCI-H716, NPC library (AID 1117341;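 active = compound raises GLP1 secretion from the human gut endocrine cells, with no numeric limit stated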; note: reference of the scale not given here). To be noted: NCI-H716 cells, at 10 µM, stronger effect = higher value.
Assay [6] is described as follows: HCT116 colon cancer cell growth inhibition, primary screen, CellTiter-Glo luminescence, NPC library (AID 1117342;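 active = compounds that lower survival of HCT116 colon cancer cells in the luminescence readout, no numeric limit stated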). Conditions: at 20 µM (top of the series). A general note: In ATP-based viability assays light output follows the ATP content of the culture.
Assay [7] in a line: reduced SW480 viability measured with CellTiter-Glo, NPC library, primary (AID 1117343;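 active = compounds that lower viability of the colon cancer cells in the luminescence readout, with no numeric limit stated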). Conditions: CellTiter-Glo luminescence; at 20 µM (top of the series).
Assay [8] in a line: NPC library primary testing for decreased DLD-1 cell viability via CellTiter-Glo (AID 1117346;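 active = compounds that lower survival of DLD-1 colon cancer cells in the luminescence readout, no cutoff given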). To be noted: DLD-1 viability, CellTiter-Glo luminescence; at 20 µM (top of the series).

Turning to `O=C(O)COc1ccccc1`, the nuclear beta-catenin stimulation was 1.6% (inactive) in assay [1] (at 10 µM) and 0.3% in assay [1] (stimulation, at 2 µM). In addition, the insulin secretion stimulation in assay [2] was -2.7% (inactive). In assay [3], the viability decrease is -4.9% (inactive). Moreover, the tube area decrease in assay [4] is -5.1% (inactive). The GLP1 secretion stimulation in assay [5] was 0.4% (inactive). Moreover, the inhibition of viability in assay [6] was -0.7% (inactive). Moreover, the viability decrease (inhibition) is -15.1% (inactive) in assay [7] and -15.4% (inactive) in assay [8].
For the molecule `COC1CC(=C(c2cccs2)c2cccs2)C[N+](C)(C)C1` (stereo not drawn), the nuclear beta-catenin stimulation in assay [1] (at 10 µM) was -1.6% (inactive); in assay [1] (stimulation, at 2 µM) it was 1.1%. In assay [2], the insulin secretion stimulation was 0.1% (inactive). Besides, in assay [3], the viability decrease was -13.9% (inactive). Further, the tube area decrease in assay [4] is 10.1% (inactive). Also, the GLP1 secretion stimulation in assay [5] is -0.6% (inactive). The inhibition of viability in assay [6] was 8.3% (inactive). The viability decrease (inhibition) in assay [7] was -2.9% (inactive); in assay [8], -0.4% (inactive).
With `CNC(=O)Oc1cccc2ccccc12`, the nuclear beta-catenin stimulation in assay [1] (at 10 µM) was 7.6% (inactive); in assay [1] (stimulation, at 2 µM) it was 0.4%. Besides, in assay [2], the insulin secretion stimulation was 1.3% (inactive). Also, the viability decrease in assay [3] is 0.5% (inactive). Also, the tube area decrease in assay [4] was 41.9% (active). In addition, in assay [5], the GLP1 secretion stimulation is -5.4% (inactive). In addition, the inhibition of viability in assay [6] is 5% (inactive). The figures for the viability decrease (inhibition) in assay [7] and in assay [8] were 114% (active) and 16.3% (inactive), respectively.
As to `S=C(SSC(=S)N1CCCCC1)N1CCCCC1`, the nuclear beta-catenin stimulation in assay [1] (at 10 µM) was 1.8% (inactive); in assay [1] (stimulation, at 2 µM), 0.4%. Also, in assay [2], the insulin secretion stimulation is -2.6% (inactive). In addition, in assay [3], the viability decrease is -2.9% (inactive). The tube area decrease in assay [4] was 8.9% (inactive). The GLP1 secretion stimulation in assay [5] is -2.3% (inactive). Besides, in assay [6], the inhibition of viability is -14.8% (inactive). Further, the viability decrease (inhibition) in assay [7] is 13.2% (inactive); in assay [8], -3.5% (inactive).
`CCN(CC)Cc1nccn1-c1ccc([N+](=O)[O-])cc1C(=O)c1ccccc1Cl`: the nuclear beta-catenin stimulation in assay [1] (at 10 µM) was -1.2% (inactive); in assay [1] (stimulation, at 2 µM), -0.2%. Also, the insulin secretion stimulation in assay [2] is 7.4% (inactive). For the same molecule, in assay [3], the viability decrease was -3% (inactive). In addition, in assay [4], the tube area decrease is 2.7% (inactive). Besides, the GLP1 secretion stimulation in assay [5] is -0.3% (inactive). Also, the inhibition of viability in assay [6] is 28.5% (inactive). The viability decrease (inhibition) in assay [7] was 39.7% (inactive); in assay [8], 0% (inactive).
On to `COc1cc(CC#N)cc(OC)c1OC`, for which the nuclear beta-catenin stimulation in assay [1] (at 10 µM) is 0% (inactive); in assay [1] (stimulation, at 2 µM), 1.2%. Further, the insulin secretion stimulation in assay [2] was 2.2% (inactive). In addition, in assay [3], the viability decrease was 2.6% (inactive). Moreover, in assay [4], the tube area decrease is 36.1% (inactive). Besides, the GLP1 secretion stimulation in assay [5] is 4.1% (inactive). For the same molecule, the inhibition of viability in assay [6] is 22.6% (inactive). Also, the viability decrease (inhibition) in assay [7] was 15.5% (inactive); in assay [8], -1.6% (inactive).
As for `C[C@]12C[C@@H]3S[C@H]3C[C@@H]1CC[C@H]1[C@H]3CC[C@@H](O)[C@@]3(C)CC[C@@H]12`, the nuclear beta-catenin stimulation in assay [1] (at 10 µM) is -1% (inactive); in assay [1] (stimulation, at 2 µM) it was -0.5%. Further, the insulin secretion stimulation in assay [2] was 2.4% (inactive). Moreover, in assay [3], the viability decrease was -16.6% (inactive). For the same molecule, the tube area decrease in assay [4] is 10.4% (inactive). Further, the GLP1 secretion stimulation in assay [5] was -4.2% (inactive). In addition, in assay [6], the inhibition of viability was 18.8% (inactive). The viability decrease (inhibition) in assay [7] is 17.2% (inactive); in assay [8], -13.3% (inactive).
For `COc1ccc2c(C(=O)c3ccc(Cl)cc3)c(C)n(CC(=O)O)c2c1`, the nuclear beta-catenin stimulation in assay [1] (at 10 µM) was -0.1% (inactive); in assay [1] (stimulation, at 2 µM), -0.8%. The insulin secretion stimulation in assay [2] is 1.05% (inactive). In assay [3], the viability decrease is 13.7% (inactive). In addition, the tube area decrease in assay [4] was -18.1% (inactive). Moreover, the GLP1 secretion stimulation in assay [5] is -0.1% (inactive). For the same molecule, the inhibition of viability in assay [6] was 8% (inactive). Further, the viability decrease (inhibition) in assay [7] is 22.3% (inactive); in assay [8], -3.8% (inactive).
In the case of `C[C@]12CC[C@H]3[C@@H](CCC4=CC(=O)CC[C@@H]43)[C@@H]1CC[C@@H]2OC(=O)CCc1ccco1`, the nuclear beta-catenin stimulation in assay [1] (at 10 µM) was 2.9% (inactive); in assay [1] (stimulation, at 2 µM) it was 1%. The insulin secretion stimulation in assay [2] is 2.5% (inactive). In addition, the viability decrease in assay [3] is -67% (inactive). The tube area decrease in assay [4] was 47.2% (active). Further, the GLP1 secretion stimulation in assay [5] was -3.2% (inactive). In assay [6], the inhibition of viability is 23.6% (inactive). For the same molecule, the viability decrease (inhibition) in assay [7] was 37.2% (inactive); in assay [8] it was 14.9% (inactive).
For the molecule `CCCCNCC(O)c1ccc(O)cc1` (stereo not drawn), the nuclear beta-catenin stimulation in assay [1] (at 10 µM) was -0.1% (inactive); in assay [1] (stimulation, at 2 µM), 3.1%. Moreover, the insulin secretion stimulation in assay [2] is 2.3% (inactive). Moreover, the viability decrease in assay [3] is 0.3% (inactive). Further, in assay [4], the tube area decrease was 16.9% (inactive). For the same molecule, the GLP1 secretion stimulation in assay [5] was -2.1% (inactive). In addition, the inhibition of viability in assay [6] was 8% (inactive). Further, the viability decrease (inhibition) was -1.7% (inactive) in assay [7] and -9.2% (inactive) in assay [8].
For `CCN(CC)CCOC(=O)C(C)(c1ccccc1)c1ccccc1`, the nuclear beta-catenin stimulation in assay [1] (at 10 µM) was 1.1% (inactive); in assay [1] (stimulation, at 2 µM), 0.8%. Further, the insulin secretion stimulation in assay [2] was 27.8% (active). Moreover, the viability decrease in assay [3] was 36.8% (inactive). Further, the tube area decrease in assay [4] is 0.6% (inactive). The GLP1 secretion stimulation in assay [5] was 8.1% (inactive). Also, the inhibition of viability in assay [6] was 49.8% (inactive). The values for the viability decrease (inhibition) in assay [7] and in assay [8] were 22.2% (inactive) and 17.9% (inactive), respectively.
`CN1CCC(N(Cc2ccccc2)c2ccccc2)CC1`: the nuclear beta-catenin stimulation in assay [1] (at 10 µM) is 0.1% (inactive); in assay [1] (stimulation, at 2 µM), -3%. In addition, the insulin secretion stimulation in assay [2] is 14.1% (inactive). Also, in assay [3], the viability decrease is 24.8% (inactive). For the same molecule, the tube area decrease in assay [4] was -0.1% (inactive). For the same molecule, the GLP1 secretion stimulation in assay [5] was 14.3% (inactive). In assay [6], the inhibition of viability is 41.7% (inactive). The values for the viability decrease (inhibition) in assay [7] and in assay [8] were 48.7% (inactive) and 23.2% (inactive), respectively.
Turning to `CNC(C)[C@@H](O)c1ccc(O)cc1` (stereo partly drawn), the nuclear beta-catenin stimulation in assay [1] (at 10 µM) was 0.7% (inactive); in assay [1] (stimulation, at 2 µM), 1.3%. Moreover, in assay [2], the insulin secretion stimulation was 4.8% (inactive). Besides, the viability decrease in assay [3] was -4.1% (inactive). Besides, the tube area decrease in assay [4] was -8.3% (inactive). Besides, in assay [5], the GLP1 secretion stimulation is -5% (inactive). For the same molecule, the inhibition of viability in assay [6] is 3.4% (inactive). Also, the viability decrease (inhibition) is 27.7% (inactive) in assay [7] and 6% (inactive) in assay [8].
`CCc1ccc(C2CCNCC2)cc1`: the nuclear beta-catenin stimulation in assay [1] (at 10 µM) was -1.4% (inactive); in assay [1] (stimulation, at 2 µM), -0.7%. In addition, the insulin secretion stimulation in assay [2] was 4% (inactive). Besides, the viability decrease in assay [3] was -2.8% (inactive). Moreover, the tube area decrease in assay [4] was 1.2% (inactive). The GLP1 secretion stimulation in assay [5] was -5.6% (inactive). Further, the inhibition of viability in assay [6] is 24.1% (inactive). The viability decrease (inhibition) in assay [7] is 9% (inactive); in assay [8], -8.7% (inactive).
With `COP(=S)(OC)Oc1ccc(S(N)(=O)=O)cc1`, the nuclear beta-catenin stimulation is 0.4% (inactive) in assay [1] (at 10 µM) and 1.1% in assay [1] (stimulation, at 2 µM). Also, the insulin secretion stimulation in assay [2] was -1.7% (inactive). In addition, in assay [3], the viability decrease is -4.35% (inactive). Moreover, the tube area decrease in assay [4] was -30.3% (inactive). Besides, in assay [5], the GLP1 secretion stimulation was 1.6% (inactive). In assay [6], the inhibition of viability was -18.1% (inactive). Also, the viability decrease (inhibition) in assay [7] was 4.3% (inactive); in assay [8] it was -0.7% (inactive).
In the case of `CC(C)(C)NCC(O)c1cc(Cl)c(N)c(C(F)(F)F)c1` (stereo not drawn), the nuclear beta-catenin stimulation in assay [1] (at 10 µM) was 0.4% (inactive); in assay [1] (stimulation, at 2 µM), 1%. For the same molecule, the insulin secretion stimulation in assay [2] was -1.6% (inactive). In addition, the viability decrease in assay [3] was -16.8% (inactive). Moreover, in assay [4], the tube area decrease is -0.3% (inactive). For the same molecule, the GLP1 secretion stimulation in assay [5] is -2.3% (inactive). Moreover, the inhibition of viability in assay [6] was 10.6% (inactive). The viability decrease (inhibition) is 5.9% (inactive) in assay [7] and -1.7% (inactive) in assay [8].
For the molecule `NNc1ccccc1`, the nuclear beta-catenin stimulation was 0.8% (inactive) in assay [1] (at 10 µM) and 2.4% in assay [1] (stimulation, at 2 µM). In assay [2], the insulin secretion stimulation is -1.6% (inactive). In addition, the viability decrease in assay [3] was 14.6% (inactive). Further, the tube area decrease in assay [4] was 26.7% (inactive). In addition, the GLP1 secretion stimulation in assay [5] was 3.7% (inactive). For the same molecule, the inhibition of viability in assay [6] is -3.85% (inactive). In addition, the viability decrease (inhibition) is 45% (inactive) in assay [7] and 21.2% (inactive) in assay [8].
